± gives the standard deviation of the averaged measurements.
Tests used:
Experiment in all cases: relative enzymatic activity vs untreated control (fraction); higher = less inhibition
Conditions in all cases: 100 µM; incubation time: 2 h at 37 C
[1] = system: DNA gyrase
Experimental: (§1)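 In vitro enzymatic inhibition assays (ProFoldin kits) for 12 purified essential E. coli enzymes or complexes, each treated with 218 active antibacterial compounds at 100 µM for 2 h at 37°C. Read-outs were fluorescence or absorbance (phosphate detection, dye binding), converted to activity via standard curves and expressed relative to untreated DMSO controls.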

[2] = molecular target: DNA helicase (UniProt P0ACB1)
Experimental: as §1

[3] = molecular target: DNA ligase (UniProt B1XA82)
Experimental: as §1

[4] = molecular target: DNA polymerase (UniProt P10443)
Experimental: as §1

[5] = molecular target: DNA primase (UniProt P0ABS7)
Experimental: as §1

[6] = molecular target: GlmU (UniProt A7ZTU1)
Experimental: as §1

[7] = molecular target: Guanlyate kinase (UniProt Q0TBG1)
Experimental: as §1

[8] = molecular target: MurA (UniProt Q3YX52)
Experimental: as §1

[9] = molecular target: T1, MurD (UniProt P14900)
T1 sequence (whole entry): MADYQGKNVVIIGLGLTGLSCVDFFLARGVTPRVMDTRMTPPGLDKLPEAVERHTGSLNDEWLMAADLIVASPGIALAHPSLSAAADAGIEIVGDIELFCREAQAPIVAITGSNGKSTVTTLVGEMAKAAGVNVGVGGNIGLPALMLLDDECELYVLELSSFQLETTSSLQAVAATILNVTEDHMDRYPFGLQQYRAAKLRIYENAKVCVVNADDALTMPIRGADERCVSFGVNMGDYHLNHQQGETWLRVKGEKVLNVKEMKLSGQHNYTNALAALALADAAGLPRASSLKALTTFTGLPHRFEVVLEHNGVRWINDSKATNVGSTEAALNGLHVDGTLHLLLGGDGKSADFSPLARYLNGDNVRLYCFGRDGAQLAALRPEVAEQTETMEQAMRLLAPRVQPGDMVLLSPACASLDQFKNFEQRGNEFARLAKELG
Experimental: as §1

[10] = molecular target: T2, MurF (UniProt P11880)
T2 sequence (whole entry): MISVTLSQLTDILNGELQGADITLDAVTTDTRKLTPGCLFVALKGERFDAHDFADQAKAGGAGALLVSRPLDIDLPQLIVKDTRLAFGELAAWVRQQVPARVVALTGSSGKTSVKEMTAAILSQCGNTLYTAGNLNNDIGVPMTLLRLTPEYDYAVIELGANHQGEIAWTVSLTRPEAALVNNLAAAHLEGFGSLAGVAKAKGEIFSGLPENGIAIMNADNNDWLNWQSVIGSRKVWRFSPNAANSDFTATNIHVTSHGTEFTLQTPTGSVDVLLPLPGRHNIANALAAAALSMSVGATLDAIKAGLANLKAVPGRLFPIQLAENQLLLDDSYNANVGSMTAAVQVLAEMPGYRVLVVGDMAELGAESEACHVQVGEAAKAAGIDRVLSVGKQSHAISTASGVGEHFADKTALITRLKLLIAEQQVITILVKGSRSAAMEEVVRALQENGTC
Experimental: as §1

[11] = system: RNA polymerase
Experimental: as §1

[12] = molecular target: MurC (UniProt C4ZRI6)
Experimental: as §1

Sequence of DNA ligase (B1XA82 whole entry): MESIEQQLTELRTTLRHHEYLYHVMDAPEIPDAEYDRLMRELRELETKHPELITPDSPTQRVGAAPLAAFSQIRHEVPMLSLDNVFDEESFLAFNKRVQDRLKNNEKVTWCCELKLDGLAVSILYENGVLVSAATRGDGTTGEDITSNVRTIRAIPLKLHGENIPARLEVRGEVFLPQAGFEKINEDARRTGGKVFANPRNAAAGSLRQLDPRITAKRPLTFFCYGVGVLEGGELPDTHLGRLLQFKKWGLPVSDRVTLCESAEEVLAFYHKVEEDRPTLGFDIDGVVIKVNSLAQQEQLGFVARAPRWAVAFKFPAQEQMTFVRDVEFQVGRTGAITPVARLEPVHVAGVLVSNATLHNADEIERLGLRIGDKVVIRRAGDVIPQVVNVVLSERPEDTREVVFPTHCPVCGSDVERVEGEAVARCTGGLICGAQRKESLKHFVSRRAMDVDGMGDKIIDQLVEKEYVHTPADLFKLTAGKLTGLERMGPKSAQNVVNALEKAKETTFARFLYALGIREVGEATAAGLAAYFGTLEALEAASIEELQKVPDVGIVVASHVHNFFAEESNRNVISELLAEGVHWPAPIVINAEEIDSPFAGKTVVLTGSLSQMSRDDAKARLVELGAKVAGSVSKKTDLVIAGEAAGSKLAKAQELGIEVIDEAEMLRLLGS
Sequence of MurA (Q3YX52 whole entry): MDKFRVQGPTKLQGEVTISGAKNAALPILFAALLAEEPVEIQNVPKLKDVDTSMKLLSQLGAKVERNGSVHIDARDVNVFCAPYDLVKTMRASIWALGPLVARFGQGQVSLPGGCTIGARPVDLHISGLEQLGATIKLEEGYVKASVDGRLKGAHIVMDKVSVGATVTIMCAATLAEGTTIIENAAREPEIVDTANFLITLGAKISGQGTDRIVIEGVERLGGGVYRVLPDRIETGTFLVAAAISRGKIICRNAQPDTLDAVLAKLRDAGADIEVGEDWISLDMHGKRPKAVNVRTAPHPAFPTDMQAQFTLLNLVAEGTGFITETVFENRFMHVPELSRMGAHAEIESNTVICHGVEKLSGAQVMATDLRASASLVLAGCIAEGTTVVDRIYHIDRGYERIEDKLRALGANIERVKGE
Sequence of DNA polymerase (P10443 whole entry): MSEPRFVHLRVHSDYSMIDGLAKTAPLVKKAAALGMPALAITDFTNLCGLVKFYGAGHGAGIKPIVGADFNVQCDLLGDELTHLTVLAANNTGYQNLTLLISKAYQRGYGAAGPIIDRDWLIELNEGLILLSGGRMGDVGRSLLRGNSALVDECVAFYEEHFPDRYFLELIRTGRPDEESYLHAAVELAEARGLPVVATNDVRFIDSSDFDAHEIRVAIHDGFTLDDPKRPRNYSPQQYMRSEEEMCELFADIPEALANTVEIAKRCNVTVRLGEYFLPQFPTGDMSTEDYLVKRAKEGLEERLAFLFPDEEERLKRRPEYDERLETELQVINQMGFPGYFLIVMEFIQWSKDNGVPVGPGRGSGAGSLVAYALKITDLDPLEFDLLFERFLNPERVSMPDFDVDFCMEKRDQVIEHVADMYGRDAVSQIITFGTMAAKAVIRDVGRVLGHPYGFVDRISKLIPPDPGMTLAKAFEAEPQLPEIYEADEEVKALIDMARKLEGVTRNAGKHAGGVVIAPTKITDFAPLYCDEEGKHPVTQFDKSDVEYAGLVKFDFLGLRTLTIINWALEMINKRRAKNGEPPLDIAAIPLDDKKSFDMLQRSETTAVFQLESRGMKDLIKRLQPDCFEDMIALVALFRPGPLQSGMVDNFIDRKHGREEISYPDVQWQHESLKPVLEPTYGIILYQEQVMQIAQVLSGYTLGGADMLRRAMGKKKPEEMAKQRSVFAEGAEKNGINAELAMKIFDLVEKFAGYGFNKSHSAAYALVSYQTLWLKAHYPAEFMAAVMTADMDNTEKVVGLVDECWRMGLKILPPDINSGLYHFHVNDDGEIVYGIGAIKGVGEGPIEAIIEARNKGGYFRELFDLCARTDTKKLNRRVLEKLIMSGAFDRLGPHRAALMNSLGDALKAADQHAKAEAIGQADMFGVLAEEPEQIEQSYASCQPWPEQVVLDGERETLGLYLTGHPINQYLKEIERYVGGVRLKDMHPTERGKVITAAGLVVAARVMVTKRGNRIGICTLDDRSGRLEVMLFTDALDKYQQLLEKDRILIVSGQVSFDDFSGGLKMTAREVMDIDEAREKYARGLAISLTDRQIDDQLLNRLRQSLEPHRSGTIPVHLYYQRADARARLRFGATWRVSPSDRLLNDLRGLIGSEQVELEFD
Sequence of DNA helicase (P0ACB1 whole entry): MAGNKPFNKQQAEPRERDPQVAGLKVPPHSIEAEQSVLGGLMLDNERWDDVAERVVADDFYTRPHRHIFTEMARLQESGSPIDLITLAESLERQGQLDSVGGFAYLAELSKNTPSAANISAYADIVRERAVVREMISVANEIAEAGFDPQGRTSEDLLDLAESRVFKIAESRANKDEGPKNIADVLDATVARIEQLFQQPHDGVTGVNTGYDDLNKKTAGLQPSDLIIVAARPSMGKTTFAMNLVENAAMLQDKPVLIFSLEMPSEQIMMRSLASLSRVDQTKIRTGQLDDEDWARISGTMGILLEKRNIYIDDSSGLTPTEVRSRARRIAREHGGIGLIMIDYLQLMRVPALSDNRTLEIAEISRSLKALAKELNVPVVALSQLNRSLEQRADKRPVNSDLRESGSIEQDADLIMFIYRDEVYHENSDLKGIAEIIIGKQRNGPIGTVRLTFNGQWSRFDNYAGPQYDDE
Sequence of MurC (C4ZRI6 whole entry, looked up): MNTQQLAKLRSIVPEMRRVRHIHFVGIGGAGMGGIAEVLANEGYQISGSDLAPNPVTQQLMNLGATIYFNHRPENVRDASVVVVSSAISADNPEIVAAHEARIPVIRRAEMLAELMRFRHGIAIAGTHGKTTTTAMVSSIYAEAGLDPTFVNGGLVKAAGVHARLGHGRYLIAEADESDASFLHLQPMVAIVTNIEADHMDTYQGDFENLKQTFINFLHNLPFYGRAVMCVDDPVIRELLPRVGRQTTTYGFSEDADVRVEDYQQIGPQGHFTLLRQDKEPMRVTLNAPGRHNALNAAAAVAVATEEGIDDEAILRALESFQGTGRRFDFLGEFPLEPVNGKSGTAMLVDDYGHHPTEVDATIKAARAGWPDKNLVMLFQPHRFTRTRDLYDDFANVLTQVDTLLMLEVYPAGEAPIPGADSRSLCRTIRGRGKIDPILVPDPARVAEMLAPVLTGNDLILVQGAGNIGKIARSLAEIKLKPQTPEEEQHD
Sequence of DNA primase (P0ABS7 whole entry): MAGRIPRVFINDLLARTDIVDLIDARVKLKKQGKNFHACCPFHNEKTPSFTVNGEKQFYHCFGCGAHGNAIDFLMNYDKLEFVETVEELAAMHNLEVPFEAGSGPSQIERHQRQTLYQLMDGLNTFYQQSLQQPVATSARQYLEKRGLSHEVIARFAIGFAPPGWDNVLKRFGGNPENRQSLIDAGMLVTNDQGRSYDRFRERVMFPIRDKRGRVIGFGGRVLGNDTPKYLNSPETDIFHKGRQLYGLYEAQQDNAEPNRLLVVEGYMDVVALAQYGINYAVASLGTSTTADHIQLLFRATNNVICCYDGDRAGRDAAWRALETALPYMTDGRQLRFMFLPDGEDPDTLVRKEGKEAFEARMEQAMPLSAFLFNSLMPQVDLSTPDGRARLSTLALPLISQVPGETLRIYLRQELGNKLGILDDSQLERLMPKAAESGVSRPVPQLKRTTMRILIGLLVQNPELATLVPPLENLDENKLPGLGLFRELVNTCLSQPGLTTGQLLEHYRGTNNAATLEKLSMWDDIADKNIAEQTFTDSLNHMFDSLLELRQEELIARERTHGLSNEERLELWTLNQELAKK
Sequence of GlmU (A7ZTU1 whole entry, looked up): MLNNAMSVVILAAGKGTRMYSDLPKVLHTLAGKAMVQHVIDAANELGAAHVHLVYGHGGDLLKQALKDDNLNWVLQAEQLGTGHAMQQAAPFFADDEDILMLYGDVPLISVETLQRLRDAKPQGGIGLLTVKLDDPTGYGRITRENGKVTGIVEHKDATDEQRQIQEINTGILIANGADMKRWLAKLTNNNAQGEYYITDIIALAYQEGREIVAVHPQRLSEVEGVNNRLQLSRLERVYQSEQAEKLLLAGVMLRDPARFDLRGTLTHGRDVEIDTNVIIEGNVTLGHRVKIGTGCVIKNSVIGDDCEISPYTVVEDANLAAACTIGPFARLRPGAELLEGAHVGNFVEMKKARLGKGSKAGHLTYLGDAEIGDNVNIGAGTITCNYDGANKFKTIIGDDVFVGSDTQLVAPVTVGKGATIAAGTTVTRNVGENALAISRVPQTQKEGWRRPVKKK
Sequence of Guanlyate kinase (Q0TBG1 whole entry): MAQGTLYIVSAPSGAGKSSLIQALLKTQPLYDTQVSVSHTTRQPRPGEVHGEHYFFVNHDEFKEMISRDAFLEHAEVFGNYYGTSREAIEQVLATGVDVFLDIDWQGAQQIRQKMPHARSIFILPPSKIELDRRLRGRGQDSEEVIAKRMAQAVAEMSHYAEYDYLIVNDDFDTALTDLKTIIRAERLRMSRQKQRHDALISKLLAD

| Compound | relative enzymatic activity [1] | relative enzymatic activity [2] | relative enzymatic activity [3] | relative enzymatic activity [4] | relative enzymatic activity [5] | relative enzymatic activity [6] | relative enzymatic activity [7] | relative enzymatic activity [8] | relative enzymatic activity [9] | relative enzymatic activity [10] | relative enzymatic activity [11] | relative enzymatic activity [12] |
| --- | --- | --- | --- | --- | --- | --- | --- | --- | --- | --- | --- | --- |
| O=C([O-])C1=C(CSc2nnnn2CS(=O)(=O)[O-])CSC2C(NC(=O)C(O)c3ccccc3)C(=O)N12.[Na+].[Na+] (stereo not drawn) | 0.964 ± 0.12 | 0.74 ± 0.14 | 1.26 ± 0.45 | 1.24 ± 0.4 | 0.753 ± 0.0084 | 1.1 ± 0.034 | 0.879 ± 0.012 | 0.1 ± 0.034 | 0.217 ± 0.2 | 1.03 ± 0.24 | 0.815 ± 0.068 |  |
| CC(=O)OCC1=C(C(=O)[O-])N2C(=O)C(NC(=O)Cc3cccs3)C2SC1.[Na+] (stereo not drawn) | 0.626 ± 0.6 | 0.395 ± 0.012 | 1.26 ± 0.12 | 1.09 ± 0.26 | 0.713 ± 0.036 | 1 ± 0.084 | 0.974 ± 0.057 | 0.0754 ± 0.023 | 0.597 ± 0.38 | 0.958 ± 0.23 | 0.622 ± 0.13 | 1.08 ± 0.043 |
| COC12C(COC(N)=O)C3=C(C(=O)C(C)=C(N)C3=O)N1CC1NC12 (stereo not drawn) | 1.01 ± 0.063 | 0.964 ± 0.15 | 1.03 ± 0.025 | 1.31 ± 0.47 | 0.728 ± 0.2 | 1.02 ± 0.018 | 1.05 ± 0.032 | 0.264 ± 0.12 | 0.589 ± 0.41 | 1.01 ± 0.23 | 0.882 ± 0.01 | 0.719 ± 0.092 |
| Cc1c(N)nc([C@H](CC(N)=O)NC[C@H](N)C(N)=O)nc1C(=O)N[C@H](C(=O)N[C@H](C)[C@@H](O)[C@H](C)C(=O)N[C@H](C(=O)NCCc1nc(-c2nc(C(=O)NCCCNCCCCN)cs2)cs1)[C@@H](C)O)[C@@H](O[C@@H]1O[C@@H](CO)[C@@H](O)[C@H](O)[C@@H]1O[C@@H]1O[C@H](CO)[C@@H](O)[C@H](OC(N)=O)[C@@H]1O)c1c[nH]cn1 | 0.0474 ± 0.067 | 0.732 ± 0.39 | 0.811 ± 0.15 | 0.308 ± 0.022 | 0.762 ± 0.041 | 0.988 ± 0.023 | 0.871 ± 0.084 | 0.872 ± 0.13 | 0.622 ± 0.4 | 0.281 ± 0.39 | 0.75 ± 0.034 | 1.006 ± 0.0098 |
| Cc1cc(C(C)(C)CC(C)(C)C)ccc1OCCOCC[N+](C)(C)Cc1ccccc1.[Cl-] | 0.0681 ± 0.096 | 0.0148 ± 0.0016 | 1.09 ± 0.19 | 0.247 ± 0.011 | 0.55 ± 0.034 | 0.409 ± 0.4 | 0.428 ± 0.034 | 0.0365 ± 0.0028 | 0.0983 ± 0.021 | 0.477 ± 0.33 | 0.664 ± 0.036 |  |
| CN1CCN(c2c(F)cc3c(=O)c(C(=O)O)cn(CCF)c3c2F)CC1 | 0.024 ± 0.034 | 0.746 ± 0.23 | 1.37 ± 0.041 | 1.28 ± 0.3 | 0.722 ± 0.21 | 1.16 ± 0.2 | 0.94 ± 0.085 | 0.748 ± 0.029 | 0.591 ± 0.39 | 0.984 ± 0.22 | 1.05 ± 0.31 | 1.02 ± 0.011 |
| NCC[C@H](O)C(=O)N[C@@H]1C[C@H](N)[C@@H](O[C@H]2O[C@H](CN)[C@@H](O)[C@H](O)[C@H]2O)[C@H](O)[C@H]1O[C@H]1O[C@H](CO)[C@@H](O)[C@H](N)[C@H]1O | 0.228 ± 0.0032 | 0.0994 ± 0.0019 | 0.871 ± 0.16 | 0.863 ± 0.26 | 0.508 ± 0.14 | 0.9473 ± 0.0079 | 0.438 ± 0.056 | 0.326 ± 0.1 | 0.608 ± 0.42 | 0.979 ± 0.24 | 0.699 ± 0.083 | 1.05 ± 0.11 |
| CCCN1C[C@H](C)[C@@H](O)[C@](C)(O)[C@@H](CC)OC(=O)[C@H](C)[C@@H](O[C@H]2C[C@@](C)(OC)[C@@H](O)[C@H](C)O2)[C@H](C)[C@@H](O[C@@H]2O[C@H](C)C[C@H](N(C)C)[C@H]2O)[C@](C)(O)C[C@H]1C | 0.764 ± 0.38 | 0.556 ± 0.17 | 0.802 ± 0.014 | 1.09 ± 0.11 | 0.868 ± 0.012 | 1.073 ± 0.0078 | 0.858 ± 0.12 | 0.761 ± 0.074 | 0.596 ± 0.42 | 0.968 ± 0.17 | 0.766 ± 0.12 | 1.02 ± 0.024 |
| COc1c(N2CC3CCCNC3C2)c(F)cc2c(=O)c(C(=O)O)cn(C3CC3)c12.Cl (stereo not drawn) | 0.0344 ± 0.049 | 0.559 ± 0.16 | 1.22 ± 0.1 | 1.13 ± 0.18 | 0.682 ± 0.17 | 0.986 ± 0.039 | 0.825 ± 0.096 | 0.795 ± 0.041 | 0.597 ± 0.41 | 0.94 ± 0.19 | 0.868 ± 0.083 | 1.01 ± 0.025 |
| CCn1nc(C(=O)O)c(=O)c2cc3c(cc21)OCO3 | 0.136 ± 0.013 | 0.479 ± 0.042 | 1.093 ± 0.01 | 1.29 ± 0.3 | 0.744 ± 0.21 | 0.99 ± 0.077 | 1.013 ± 0.0046 | 0.762 ± 0.17 | 0.61 ± 0.41 | 0.86 ± 0.028 | 0.929 ± 0.051 |  |
| CO/N=C(\C(=O)N[C@@H]1C(=O)N2C(C(=O)O)=C(C[N+]3(C)CCCC3)CS[C@H]12)c1csc(N)n1 | 0.284 ± 0.099 | 0.202 ± 0.28 | 1.11 ± 0.05 | 1.12 ± 0.18 | 0.722 ± 0.012 | 0.943 ± 0.023 | 1.06 ± 0.074 | 0.144 ± 0.026 | 0.591 ± 0.42 | 1.15 ± 0.066 | 0.575 ± 0.11 | 0.8921 ± 0.007 |
| CC(C)(O/N=C(\C(=O)N[C@@H]1C(=O)N2C(C(=O)O)=C(C[N+]3(CCNC(=O)c4ccc(O)c(O)c4Cl)CCCC3)CS[C@H]12)c1csc(N)n1)C(=O)O | 0.401 ± 0.11 | 0.506 ± 0.075 | 0.933 ± 0.058 | 1.05 ± 0.32 | 0.753 ± 0.013 | 0.92 ± 0.062 | 0.834 ± 0.094 | 0.0569 ± 0.016 | 0.515 ± 0.35 | 1.01 ± 0.23 | 0.672 ± 0.082 |  |
| CC[C@H]1OC(=O)[C@H](C)[C@@H](O[C@H]2C[C@@](C)(OC)[C@@H](O)[C@H](C)O2)[C@H](C)[C@@H](O[C@@H]2O[C@H](C)C[C@H](N(C)C)[C@H]2O)[C@](C)(O)C[C@@H](C)CN(C)[C@H](C)[C@@H](O)[C@]1(C)O | 0.608 ± 0.34 | 0.527 ± 0.072 | 0.871 ± 0.086 | 1.04 ± 0.12 | 0.836 ± 0.027 | 0.99 ± 0.031 | 0.865 ± 0.079 | 0.746 ± 0.079 | 0.58 ± 0.37 | 0.95 ± 0.23 | 0.897 ± 0.19 | 1.06 ± 0.02 |
| COC1C=COC2(C)Oc3c(C)c(O)c4c(O)c(c(C=NN5CCN(C6CCCC6)CC5)c(O)c4c3C2=O)NC(=O)C(C)=CC=CC(C)C(O)C(C)C(O)C(C)C(OC(C)=O)C1C (stereo not drawn) | 0.305 ± 0.28 | 0.66 ± 0.082 | 0.866 ± 0.13 | 0.952 ± 0.37 | 0.647 ± 0.093 | 0.259 ± 0.016 | 0.435 ± 0.013 | 0.144 ± 0.12 | 0.132 ± 0.046 | 0.4854 ± 0.0039 | 0.0856 ± 0.00076 | 0.182 ± 0.016 |
| CN(C)C1C(O)=C(C(N)=O)C(=O)C2(O)C(O)=C3C(=O)c4c(O)ccc(Cl)c4C(C)(O)C3CC12.Cl (stereo not drawn) | 1.15 ± 0.17 | 0.47 ± 0.023 | 1.03 ± 0.23 | 1.35 ± 0.47 | 0.707 ± 0.21 | 0.974 ± 0.048 | 0.961 ± 0.076 | 0.767 ± 0.014 | 0.584 ± 0.37 | 0.93 ± 0.17 | 0.822 ± 0.027 | 1.05 ± 0.02 |
| O=C(O)c1c(O)c2c([nH]c1=O)CCCC2 | 0.374 ± 0.066 | 0.479 ± 0.056 | 1.18 ± 0.34 | 1.08 ± 0.16 | 0.752 ± 0.029 | 0.975 ± 0.042 | 0.874 ± 0.041 | 0.769 ± 0.13 | 0.611 ± 0.39 | 0.899 ± 0.18 | 0.636 ± 0.18 | 0.602 ± 0.36 |
